Assay results taken from PubChem BioAssay (NCI).
The panel holds about 83,000 compounds, 20% with a hit somewhere; the sample as a whole holds those more often.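 Each cell line was grown in a 96-well plate and treated with one concentration of compound for 48 hours. Values below 10 were considered active.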 Unmarked numbers belong to inactive results. Activity calls are given as the source filed them.

Legend:
Assay in all cases: NCI-60 one-dose screen, 48 h (100 = growth as untreated, 0 = no growth, -100 = all killed)
Conditions in all cases: 10 µM unless noted
T-47D breast = system: T-47D breast
BT-549 breast = system: BT-549 breast
MDA-MB-435 melanoma = system: MDA-MB-435 melanoma
SW-620 colon = system: SW-620 colon
MCF7 breast = system: MCF7 breast
HCT-116 colon = system: HCT-116 colon
HCC-2998 colon = system: HCC-2998 colon
KM12 colon = system: KM12 colon

SMILES | growth (T-47D breast) | growth (BT-549 breast) | growth (MDA-MB-435 melanoma) | growth (SW-620 colon) | growth (MCF7 breast) | growth (HCT-116 colon) | growth (HCC-2998 colon) | growth (KM12 colon)
c1ccc(Sc2ncnc3ccccc23)cc1 | 63.8% | 51.6% | 38.1% | 84.9% | 63.8% | 72% | 107% | 86.1%
COc1ccc(CNc2nccnn2)cc1 | 105% | 114% | 102% | 104% | 99.4% | 101% | 98.7% | 99.3%
O=C1c2ccccc2-c2nccc3cc(Cl)nc1c23 | -52.5% (active) | 58.5% | -73.7% (active) | -54% (active) | -59.5% (active) | -91% (active) | 101% | 25.7%
O=C1/C(=C/c2ccc(Cl)c(Cl)c2)CN(C(=O)CCN2CCC(=NO)CC2)C/C1=C\c1ccc(Cl)c(Cl)c1 | -79.9% (active) | -87.9% (active) | -93.8% (active) | -62.9% (active) | -53.8% (active) | -47.1% (active) | -77.1% (active) | -80.9% (active)
COc1ccc2c(c1)C(=O)/C(=C/c1cccc(OCC(=O)Nc3nc4c(s3)CCCC4)c1)O2 | 47.1% | -65.4% (active) | 27.3% | -61.6% (active) | 21.9% | -25.7% (active) | -66.7% (active) | -68.3% (active)
O=[N+]([O-])c1cccc(-c2nc3sccn3c2-c2ccnc(NCCCNS(=O)(=O)c3cccc(F)c3)n2)c1 | -13.4% (active) | -16.8% (active) | -19.4% (active) | 22.9% | -18.9% (active) | 7.77% (active) | 65.6% | -10.6% (active)
O=C(COc1cccc(/C=C2/Oc3ccccc3C2=O)c1)Nc1nccs1 | 166% | 87.9% | 103% | 97.2% | 54.4% | 73.9% | 105% | 4.37% (active)
CC(=O)/C(=C/c1cccc(Cl)c1)C(=O)c1ccccc1 | 63.6% | 72.6% | 72.7% | 71.3% | 34% | 41.7% | 99.9% | 54.8%
CC(C)Oc1nc2c(c(=O)n(C)c(=O)n2C)n1C | 90.3% | 109% | 105% | 102% | 95.2% | 101% | 101% | 105%
Cn1c(=O)c2[nH]c(C(O)C(O)C(O)C(O)CO)nc2n(C)c1=O (stereo not given) | 90.8% | 108% | 108% | 102% | 97.9% | 106% | 103% | 101%
c1ccc(-c2nc(N3CCOCC3)c3c4c(sc3n2)CCCCC4)nc1 | 8.3% (active) | 62.8% | 71% | 88.6% | 23.7% | 74.3% | 83% | 64.7%
CC(=O)Oc1cc2cnc3c4cc(OC(C)=O)c(OC(C)=O)cc4ccc3c2cc1OC(C)=O | 14.7% | 26.8% | 23.3% | 24.8% | 6.96% (active) | 5.17% (active) | 45.7% | 22.8%
C=C1C(=O)O[C@H]2[C@H]1CC/C(Cn1cc(Cc3c[nH]c4ccccc34)nn1)=C\CC[C@@]1(C)O[C@@H]21 | 1.32% (active) | 44.2% | 13.6% | -58.7% (active) | -61.2% (active) | -89.5% (active) | 61.5% | 67.2%
O=C(O)c1cccnc1Br | 85.4% | 110% | 102% | 110% | 96.8% | 98.1% | 98.5% | 113%
O=c1[nH]c(-c2ccccn2)nc2sc3c(c12)CCCCC3 | 33.8% | 70.1% | 55.7% | 29.5% | 32.9% | 24.7% | 68.7% | 39.4%
CCCCCn1cnc2c(=S)nc[nH]c21 | 90.8% | 129% | 105% | 97.8% | 98.4% | 106% | 122% | 109%
CC(=O)OCC(=O)C1CCC=CC1OC(C)=O (stereo not given) | 87.8% | 103% | 98.3% | 111% | 105% | 100% | 102% | 99.7%
O=C(C[C@@H](C(=O)NCc1cccc(C(F)(F)F)c1)N1C(=O)[C@@H](N2C(=O)OC[C@@H]2c2ccccc2)[C@H]1/C=C/c1ccccc1)NC1CCN(Cc2ccccc2)CC1 | 50.8% | 74.2% | 66.8% | 59.8% | 7.27% (active) | 30.4% | 59.9% | 59.4%
CN(C)CCOc1ccc(-c2nc3ccc(-c4nc5ccc(N6CCN(C)CC6)cc5[nH]4)cc3[nH]2)cc1 | 55.3% | 74.2% | 61.2% | 66.3% | 35.5% | 48.3% | 99% | 57.3%
C[C@H](CCC(=O)O)[C@H]1CC[C@H]2[C@@H]3CC[C@@H]4/C(=C\c5ccco5)C(=O)/C(=C\c5ccco5)C[C@]4(C)[C@H]3CC[C@]12C | 55.6% | 52.9% | 37.1% | 27.4% | 32.5% | 21.8% | 92.8% | 74.5%
O=C(Nc1cccc2c1C(=O)c1cccc(Nc3cccc4c3C(=O)c3cccc(NC(=O)c5ccccc5)c3C4=O)c1C2=O)c1ccccc1 | 116% | 113% | 104% | 109% | 107% | 109% | 114% | 114%
CC1CN(C(C)C)C(=S)N(c2ccccc2)C1=O (stereo not given) | 166% | 101% | 96.3% | 108% | 96.7% | 89.4% | 101% | 109%
COc1cc(NCCCCN=C(N)NC(N)=NC(C)C)c2ncccc2c1 | -8.55% (active) | 54.8% | 110% | 62.9% | -94.3% (active) | 1.56% (active) | 11.9% | 20.1%
CCCCCCCCCc1cc(CN2CCCCC2)c(O)c(CN2CCCCC2)c1 | 19.8% | 70.1% | 78.4% | 69.8% | 44% | 39.1% | 68.2% | 50.6%
CCCCCCCCCCNC(=O)CCl | 41.1% | 49% | 89.6% | 93.3% | 74.5% | 69.3% | 84.4% | 67.4%
CSc1[nH]c2ncnc(N)c2c1C#N | 97.3% | 85.9% | 102% | 128% | 100% | 102% | 108% | 122%
CCCCN(CC)CCCCCCCCCCN1CCCc2cc(OC)ccc21 | 93.6% | 89.3% | 14.5% | 22.7% | 99% | 69.7% | -26% (active) | -1.91% (active)
Cc1ccc(Nc2c(C(N)=O)cnc3ccc(-c4csc(N)n4)cc23)cc1 | 96.7% | 96.4% | 102% | 97% | 92.4% | 93.5% | 100% | 95.6%
CCOC(=O)c1c2ncccc2n2c(=O)n(-c3ccc(Cl)cc3)nnc12 | 61.1% | 43.6% | 49.7% | 105% | 76.6% | 86.9% | 90.3% | 70.7%
COCCCN=C(N)c1ccc(NC(=O)c2ccc(C(=O)Nc3ccc(C(N)=NCCCOC)cc3)cc2)cc1 | 108% | 78.6% | 88.4% | 106% | 109% | 79.7% | 116% | 132%
